Hits are enriched below; roughly 7.8% of the tested compounds scored in any of these assays.
VACV Venus inh: qHTS for Stage-Specific Inhibitors of Vaccinia Orthopoxvirus: Venus Reporter Primary qHTS. Vaccinia virus Venus reporter expression, fluorescence. Potency, µM (top dose mostly 36.5 µM), actives largely listed as inhibitors. hit rate 0.46% among 330,000. AID 720580, 2013; calls by dose curve; tested in A549 cells; note: nearly all actives have a fitted effect of over 30% in size
HCV inhibitor: qHTS Assay for Inhibitors of Hepatitis C Virus (HCV); Huh7.5.1 HCVcc-Cre infection, luciferase reporter, 44 h; Potency, µM (top dose mostly 41.8 µM), usual class: inhibitors; hit rate 3.4% among 340,000; AID 651820, 2012; active = well fitted inhibition curve with a large enough effect; inconclusive = small, poorly fitted or top-dose-only effect, or another doubt; inactive = no such curve, though single readings can be large or run the other way
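Antiviral activity was scored by luciferase reporter output from cells infected with HCVcc-Cre (~0.5 moi) in presence of compound, 44 h infection period, cells seeded 1,000/well 4 h prior.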
Vaccinia mCherry: qHTS for Stage-Specific Inhibitors of Vaccinia Orthopoxvirus: mCherry Reporter Primary qHTS | Potency, µM (highest dose often 36.5 µM), actives largely listed as inhibitors | hit rate 0.63% among 310,000 | Vaccinia virus mCherry reporter infection, fluorescence; calls by dose curve; tested in A549 cells; note: nearly all actives have a fitted effect of over 35% in size
HCMV antiviral: qHTS Assay for inhibitors of the human cytomegalovirus (HCMV); HFF cells, HCMV-luciferase reporter, 72 h; active compounds read low; activity change, negative = inhibition, % at 57.5 µM; hit rate 4.5% among 410,000; AID 1259415, 2018; in the data active = activity change below about -60%; inconclusive = no clear call, values can overlap the other calls; inactive = above about -39%
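Compounds were evaluated in HFFs infected with an HCMV luciferase reporter virus (MOI 1 PFU/cell). Luciferase in lysates collected 72 h post infection served as the replication measure.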
MARV entry inh: qHTS for inhibitors of binding or entry into cells for Marburg Virus; Marburg virus pseudotyped entry inhibition, cell reporter; Potency, µM (titrated, usually from 37.8 µM), actives largely listed as inhibitors; hit rate 1.8% among 300,000; calls by dose curve; tested in HEK293 cells
LASV entry inh: qHTS for Inhibitors of binding or entry into cells for Lassa Virus. Lassa virus pseudotype entry inhibition, cell reporter. Potency, µM (series often up to 37.9 µM), most hits filed as inhibitors. hit rate 1.2% among 300,000; calls by dose curve; tested in HEK293 cells; note: nearly all actives have a fitted effect of over 50% in size
Each line names hits and unclear results; the compound was inactive in the other large screens; ! = a repeat was not active.

S=C(NCCc1ccccc1)N/N=C/c1cccc(Cl)c1Cl	MARV entry inh inconclusive
CCN1CCCC1CNC(=O)c1cnn(-c2nccc(-c3ccco3)n2)c1C1CC1 (centres undefined)	none (no result: HCV inhibitor, HCMV antiviral, MARV entry inh, LASV entry inh)
CCC(CO)Nc1nc2ccc(Cl)cc2c2ccccc12 (centres undefined)	VACV Venus inh inconclusive, HCV inhibitor 4µM, Vaccinia mCherry inconclusive, HCMV antiviral inconclusive, MARV entry inh inconclusive, LASV entry inh inconclusive
CCOC(=O)c1cnc2c(C)cc(Cl)cc2c1N1CCN(C)CC1	HCMV antiviral -62
COc1cc2c(cc1OC)-c1c(OC)c(OC)cc3c1[C@H](C2)[N+](C)(C)CC3	HCV inhibitor inconclusive, HCMV antiviral -74
COc1ccc(C(=O)N2N=C(c3ccccc3)CC2(O)C(F)(F)F)cc1 (centres undefined)	MARV entry inh 13µM, LASV entry inh inconclusive
CCOc1cccc(C(=O)Nc2nnc(-c3ccco3)s2)c1	MARV entry inh 3.98µM, LASV entry inh inconclusive (no result: Vaccinia mCherry)
CCN1CCN(C(=O)c2cn(CCOC)c(=O)c3c2c2ccccc2n3C)CC1	none (no result: VACV Venus inh, Vaccinia mCherry)
O=C(NCc1ccccn1)c1ccccc1OCc1ccccc1Cl	HCMV antiviral -66.2 (no result: HCV inhibitor, MARV entry inh, LASV entry inh)
O=C(CCCCCn1c(=S)[nH]c2ccc(N3CCOCC3)cc2c1=O)NCc1ccccc1	HCV inhibitor inconclusive
O=c1[nH]c2ccc(NCc3ccc(-c4cccc(Cl)c4)o3)cc2[nH]1	HCMV antiviral -61, MARV entry inh inconclusive (no result: HCV inhibitor)
CC1=C(C(=O)OC2CCCCCCC2)C(c2ccc(O)cc2)NC(=O)N1 (centres undefined)	LASV entry inh 2.6µM
Cc1cc(Br)cc(/C=N/NC(=O)c2ccc3c(c2)OCO3)c1O	HCV inhibitor inconclusive, HCMV antiviral -103 (no result: VACV Venus inh, Vaccinia mCherry, MARV entry inh, LASV entry inh)
CC(C)NC(=O)N1CCC(c2nc3ccccc3s2)CC1	none (no result: VACV Venus inh, Vaccinia mCherry, MARV entry inh, LASV entry inh)
O=C(N/N=C/c1sc(=O)n(-c2ccccc2)c1Cl)c1ccncc1	HCV inhibitor inconclusive, HCMV antiviral -86, MARV entry inh inconclusive
Cn1cc(CN2CCOc3ccc(C(O)C4CCCCC4)cc3C2)cn1 (centres undefined)	none (no result: HCV inhibitor, HCMV antiviral, MARV entry inh, LASV entry inh)
COc1ccc(C(=O)N/N=C/c2sc(N3CCOCC3)nc2-c2ccccc2)cc1OC	HCV inhibitor inconclusive
CCN(CC)c1ncnc2c1ncn2Cc1c(Cl)cccc1Cl	HCV inhibitor 13µM, MARV entry inh inconclusive, LASV entry inh inconclusive
Cc1ccc(C)c(N2CCN(C(=O)C3CCN(c4nc5ccc(C)cc5[nH]4)CC3)CC2)c1	none (no result: HCV inhibitor, MARV entry inh)
CCOc1cc(N2CCOCC2)c(OCC)cc1NC(=O)COC(=O)CCOc1ccc(C(C)(C)C)cc1	LASV entry inh inconclusive
CC1CCCN(C(=O)c2ccc3c(=O)n(Cc4ccc5c(c4)OCO5)c(=S)[nH]c3c2)C1 (centres undefined)	HCV inhibitor inconclusive, HCMV antiviral -87 (no result: VACV Venus inh, Vaccinia mCherry)
CC1(CCc2ccc3c(c2)OCO3)NCCc2c1[nH]c1ccccc21 (centres undefined)	HCV inhibitor 11µM, HCMV antiviral -87 (no result: VACV Venus inh, Vaccinia mCherry, MARV entry inh, LASV entry inh)
CCCCc1nc2cc(C(=O)NCc3nccn3CC)ccc2o1	none (no result: VACV Venus inh, Vaccinia mCherry, MARV entry inh, LASV entry inh)
C[C@H]1[C@@H](NC(=O)Nc2ccc(C#N)cc2)CC[C@@]23CCCN2C(=O)CCC[C@@H]13	none (no result: VACV Venus inh, HCV inhibitor, Vaccinia mCherry, MARV entry inh, LASV entry inh)
Cc1cc(-c2sccc2Br)nc(-n2cccc2)n1	HCV inhibitor 12.6µM
Cc1cc(NC(=O)CSCC(=O)Nc2ccccc2Oc2ccccc2)no1	HCV inhibitor inconclusive, MARV entry inh 2.8µM, LASV entry inh inconclusive
COC1CCCCC1C1CCN(C(=O)c2cccs2)CC1 (centres undefined)	none (no result: VACV Venus inh, HCV inhibitor, Vaccinia mCherry, HCMV antiviral, LASV entry inh)
CCCCOc1cc(NCc2ccccc2)c2ncn(C(C)C)c2c1	VACV Venus inh inconclusive, HCV inhibitor 11µM, HCMV antiviral inconclusive (no result: MARV entry inh, LASV entry inh)
N#C/C(=C\c1cccc([N+](=O)[O-])c1)C(=O)NCc1ccc(Cl)cc1	HCMV antiviral -98.1, MARV entry inh inconclusive
CC(C)(C)c1ccc(C(=O)NCCC(=O)NCc2ccc(F)cc2)cc1	HCMV antiviral -82 (no result: HCV inhibitor, MARV entry inh, LASV entry inh)
